{"source": "the OligoGym collection"}
{"molecular_target": "PRR3", "assay": "pooled miR-30 sensor sort-seq; sequence = guide strand", "conditions": "shRNA"}
{"sequence": "TTTTTGGCAAAATGTCGGCAGA", "sensor-assay potency score (higher = more potent)": -1.27}
{"sequence": "TTCTTGATAAGAGACCAGCTTT", "sensor-assay potency score (higher = more potent)": -0.745}
{"sequence": "TAACTCTGCACCAGTCACCCAA", "sensor-assay potency score (higher = more potent)": -0.887}
{"sequence": "TCTGCATTGACTCCCCACCAAC", "sensor-assay potency score (higher = more potent)": -1.61}
{"sequence": "TCCTTGTGAAAGCTTCCCCTGG", "sensor-assay potency score (higher = more potent)": -1.31}
{"sequence": "TGATCCTGGAGGACCTCTGTGA", "sensor-assay potency score (higher = more potent)": -0.51}
{"sequence": "TCGAGGGTTTCTCTGTTCCTTG", "sensor-assay potency score (higher = more potent)": -0.785}
{"sequence": "TAGGAAGTAACTCTGCACCAGT", "sensor-assay potency score (higher = more potent)": -0.0951}
{"sequence": "TTTGTCTTCCATAACCTGGGGG", "sensor-assay potency score (higher = more potent)": 0.295}
{"sequence": "TTGATAAGAGACCAGCTTTTGA", "sensor-assay potency score (higher = more potent)": -1.38}
{"sequence": "TTGTCTTCCATAACCTGGGGGT", "sensor-assay potency score (higher = more potent)": -0.114}
{"sequence": "TCAGTGGTCCCCTTGATCCTGG", "sensor-assay potency score (higher = more potent)": -0.862}
{"molecular_target": "PRR5", "assay": "pooled miR-30 sensor sort-seq; sequence = guide strand", "conditions": "shRNA"}
{"sequence": "ATCTCCGACACAGAGTGCCTGC", "sensor-assay potency score (higher = more potent)": -0.984}
{"sequence": "TTCAGAATCCGAGTCCACGGAC", "sensor-assay potency score (higher = more potent)": -1.2}
{"sequence": "TCTAGCTTCACACTGAGGGTGA", "sensor-assay potency score (higher = more potent)": 0.389}
{"sequence": "TGGTCCACCAGGTTCTCCGGGC", "sensor-assay potency score (higher = more potent)": -0.928}
{"sequence": "TCACTGAAGAAGAAGTCCCAGG", "sensor-assay potency score (higher = more potent)": -0.956}
{"sequence": "TCGTGGGGTACAGTCTGCTGGG", "sensor-assay potency score (higher = more potent)": -0.767}
{"sequence": "TAGTCCTCAGTCACGCCCCTGG", "sensor-assay potency score (higher = more potent)": -0.743}
{"sequence": "TGTTGTAGCTCTTGGAGCGCAC", "sensor-assay potency score (higher = more potent)": -0.639}
{"sequence": "TTCTGTCCCTCATAGAAGCGAA", "sensor-assay potency score (higher = more potent)": -1.06}
{"sequence": "TAGCTTCACACTGAGGGTGATG", "sensor-assay potency score (higher = more potent)": -1.08}
{"sequence": "TTGTGGATGCTGTTCCAGGTGG", "sensor-assay potency score (higher = more potent)": -1.05}
{"sequence": "ATCCTCTAGCTTCACACTGAGG", "sensor-assay potency score (higher = more potent)": -1.85}
{"molecular_target": "PRRX2", "assay": "pooled miR-30 sensor sort-seq; sequence = guide strand", "conditions": "shRNA"}
{"sequence": "TTCCTGCGGAACTTGGCGCGGC", "sensor-assay potency score (higher = more potent)": -0.664}
{"sequence": "TAGGACTTGAGCAGCGAGGCAG", "sensor-assay potency score (higher = more potent)": -0.751}
{"sequence": "TAGGGGGACGAGGCTGTCCAGG", "sensor-assay potency score (higher = more potent)": -1.31}
{"sequence": "TAGGGTGGCACTGTGCTGTAGG", "sensor-assay potency score (higher = more potent)": 0.726}
{"sequence": "TCGCTGAGGTTGACGCGCCGGG", "sensor-assay potency score (higher = more potent)": -1}
{"sequence": "ATAATCTGGACTCAGGGCGGTG", "sensor-assay potency score (higher = more potent)": -1.16}
{"sequence": "TTGGCCTTGAGACGGAGGCTGG", "sensor-assay potency score (higher = more potent)": -0.803}
{"sequence": "TTTTCTATTGCTGTCCACCCAG", "sensor-assay potency score (higher = more potent)": -0.328}
{"sequence": "TTTCTATTGCTGTCCACCCAGG", "sensor-assay potency score (higher = more potent)": -1.08}
{"sequence": "TTCTTCTTCCGCTTGGCGGCGC", "sensor-assay potency score (higher = more potent)": -0.268}
{"sequence": "TTGGTTTTAATACACAAACTAA", "sensor-assay potency score (higher = more potent)": -1.05}
{"sequence": "TTGAGCAGCGAGGCAGAGCGGC", "sensor-assay potency score (higher = more potent)": -1.11}
